Assay results: PubChem BioAssay (NCATS)
Several values for one entry are separate records, joined by “and”; a condition that tells them apart may be missing. Equal values may be shown once. A number with no mark means an inactive call. Records with an inconclusive call do not appear. Activity calls are given as the source filed them. Calls follow the shape of the dose curve; as a rule, active = well fitted curve in the direction sought with a large enough effect; inconclusive = small, poorly fitted or top-dose-only effect, or another doubt; inactive = no such curve, though single readings can be large; an effect the other way counts as inactive or inconclusive.

Assays:
[1] = target: Cytochrome P450 3A4 (Homo sapiens) (UniProt P08684); assay: qHTS Assay for Inhibitors and Substrates of Cytochrome P450 3A4 (AID 884); also: potency is read from the fitted curve at half-maximal effect; nearly all actives have a fitted effect of over 50% in size
In short: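 20 nM human CYP3A4 with 25 uM Luciferin-PPXE (at KM) in 200 mM KPO4, preincubated 10 min with compound; NADPH regeneration started a 60 min RT reaction. Luciferin detected by luminescence, normalized to 57 uM ketoconazole as full inhibition.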

[2] = target: Cytochrome P450 3A4 (Homo sapiens) (UniProt P08684); assay: qHTS Assay for Activators of Cytochrome P450 3A4 (AID 885); also: nearly all actives have a fitted effect of over 65% in size
In short: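 Human CYP3A4 (20 nM) with Luciferin-PPXE at 25 uM (its KM) in 200 mM KPO4; 10 min compound preincubation, then NADPH regeneration and 60 min reaction at RT. Luciferin read by luminescence; normalized to 57 uM ketoconazole full inhibition.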

Chain of Cytochrome P450 3A4 (Homo sapiens) (P08684 whole entry, looked up): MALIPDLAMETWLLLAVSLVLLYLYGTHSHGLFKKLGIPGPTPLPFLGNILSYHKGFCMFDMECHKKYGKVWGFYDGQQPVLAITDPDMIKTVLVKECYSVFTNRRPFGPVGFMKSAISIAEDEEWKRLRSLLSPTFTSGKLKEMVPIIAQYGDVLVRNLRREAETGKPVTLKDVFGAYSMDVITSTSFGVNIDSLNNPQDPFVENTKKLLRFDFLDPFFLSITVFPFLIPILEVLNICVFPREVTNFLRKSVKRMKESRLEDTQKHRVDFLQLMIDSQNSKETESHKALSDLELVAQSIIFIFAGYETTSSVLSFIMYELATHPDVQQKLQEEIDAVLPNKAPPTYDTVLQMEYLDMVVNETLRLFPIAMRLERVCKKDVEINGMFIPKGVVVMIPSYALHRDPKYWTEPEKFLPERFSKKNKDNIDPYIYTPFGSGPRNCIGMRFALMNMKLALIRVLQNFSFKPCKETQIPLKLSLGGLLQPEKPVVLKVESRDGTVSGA

Compound	Potency [1]	Potency [2]	activity change, positive = activation [2]
CCCCCCNC(=O)Nc1ccc(S(=O)(=O)Nc2ccc(CCNC[C@H](O)COc3ccc(O)cc3)cc2)cc1	7.94 µM (active)	inactive	–
C/C(CCN1CCCCc2nc(C)c(C)cc21)=N\O[C@@H](C)CN1CCCCc2nc(C)c(C)cc21	3.98 µM (active)	–	-81.7% [at 11.4 µM]
C=CC[C@@H]1C=C[C@@H](O/N=C\[C@@H](OC)[C@H](C)/C=C\CC(=O)OC)[C@@H](CO)O1	3.16 µM (active)	–	-64.1% [at 11.4 µM]
COC(=O)[C@@H]1C[C@@H]2CC[C@@H](O)C[C@@H]2N1Cc1ccc(-c2ccccc2)cc1	20 µM (active)	inactive	–
CCC1=C(OC(=O)N(CC)CC)N2C(=O)OC(=NCCc3c[nH]c4ccccc34)[C@]2(C)[C@H]2C1=CC[C@H]1C(=O)N(C)C(=O)[C@H]12	1.26 µM (active)	inactive	–
CCN1C(=O)[C@@H]2[C@H](C1=O)[C@@H]1C[C@H]3C(=O)N(CC)C(=O)[C@H]3[C@@H]3C1=C(C(=O)N1C(=O)O/C(=N\CC4CC4)[C@]31C)[C@@H]2C	15.8 µM (active)	inactive	–
Cn1c(=O)c(C(=O)COC(=O)c2cc(-c3ccco3)nc3ccccc23)c(N)n(Cc2ccccc2)c1=O	12.6 µM (active)	inactive	–
FC(F)(F)c1ccc(C2[C@H]3CN(CC4CCCCC4)[C@H](c4ccccc4)C34CC2(c2cccnc2)C4)cc1 (stereo not given in full)	15.8 µM (active)	inactive	–
CCC1=C(OC(=O)N(CC)CC)N2C(=O)OC(=NCC(=O)OC)[C@]2(Cc2ccccc2)[C@H]2C1=CC[C@H]1C(=O)N(C)C(=O)[C@H]12	10 µM (active)	inactive	–
Clc1ccc(C2[C@H]3CN(CC4CCCCC4)[C@H](c4ccccc4)C34CC2(c2cccnc2)C4)cn1 (stereo not given in full)	3.98 µM (active)	inactive	–
COC(=O)c1cccc(C23CC4(C2)[C@H](CN(CC2CCCCC2)[C@@H]4c2ccccc2)C3c2ccccc2)c1 (stereo not given in full)	15.8 µM (active)	inactive	–
CO[C@@H]1COC(=O)C/C=C\[C@H](C)[C@@H](NS(=O)(=O)c2ccc(C)cc2)COC(=O)C/C=C\[C@@H]1C	3.98 µM (active) and 3.16 µM (active)	–	-70.4% [at 11.4 µM] and -70.5% [at 11.4 µM]
CN1C[C@@H]2C(c3ccccc3)C3(c4cccnc4)CC2(C3)[C@H]1c1ccccc1 (stereo not given in full)	2.51 µM (active)	inactive	–
CCC1=C(OC(=O)N(CC)CC)N2C(=O)OC(=NCC3CC3)[C@]2(C)[C@H]2C1=CC[C@H]1C(=O)N(CC)C(=O)[C@H]12	3.98 µM (active)	inactive	–
COC(=O)c1cccc(C23CC4(C2)[C@H](CN(C)[C@@H]4c2ccccc2)C3c2ccc(C(F)(F)F)cc2)c1 (stereo not given in full)	12.6 µM (active)	inactive	–
CCC1=C2CC[C@H]3C(=O)N(CC)C(=O)[C@H]3[C@H]2[C@@]2(Cc3ccccc3)C(=O)N(CC3CC3)C(=O)N2C1=O	2.51 µM (active)	inactive	–
CCC1=C2CC[C@H]3C(=O)N(C)C(=O)[C@H]3[C@H]2[C@@]2(Cc3ccccc3)C(=NCCc3c[nH]c4ccccc34)OC(=O)N2C1=O	1.26 µM (active)	inactive	–
CCC1=C(OC(=O)N(CC)CC)N2C(=O)OC(=NCc3ccccc3)[C@]2(C)[C@H]2C1=CC[C@H]1C(=O)N(CC(=O)OC)C(=O)[C@H]12	5.01 µM (active)	inactive	–
COC(=O)[C@@H]1C[C@@H]2CC[C@@H](O)C[C@@H]2N1Cc1ccccc1OS(=O)(=O)c1ccc(C)cc1	2.51 µM (active)	inactive	–
Cc1ccc(S(=O)(=O)N[C@@H]2COC(=O)C/C=C\[C@H](C)COC(=O)N[C@@H](C)C(=O)C/C=C\[C@H]2C)cc1	3.16 µM (active)	–	-86.3% [at 11.4 µM]
COC(=O)NC(c1ccco1)C(C(C)=O)C(=O)OC (stereo not given)	3.16 µM (active)	–	-66.9% [at 11.4 µM]
CCC1=C2CC[C@H]3C(=O)N(CC)C(=O)[C@H]3[C@H]2[C@@]2(C)C(=O)N(CC(=O)OC)C(=O)N2C1=O	7.94 µM (active)	inactive	–
CCCNC(=O)OC[C@@H]1O[C@H](CCO/N=C\C[C@H]2C=C[C@H](OC(C)=O)[C@@H](COC(C)=O)O2)C=C[C@@H]1Oc1ccc(OC)cc1	3.98 µM (active)	–	-95.4% [at 11.4 µM]
COC(=O)c1cccc(C23CC4(C2)[C@H](CN(Cc2cccnc2)[C@@H]4c2ccccc2)C3c2ccc(Cl)nc2)c1 (stereo not given in full)	2 µM (active)	inactive	–
CCC1=C2CC[C@H]3C(=O)NC(=O)[C@H]3[C@H]2[C@@]2(Cc3ccccc3)C(=NCc3ccccc3)OC(=O)N2C1=O	6.31 µM (active)	inactive	–
